# phage Ecoli inh: E. coli growth loss with phage present | growth absorbance | inhibition, % at 11.9 µM | 0.26% of 360,000 active; in the data active = inhibition above about 11%
# Tat transport: inhibitors of E. coli Tat protein transport. E. coli MC4100 TorA-mCherry Tat export, fluorescence. inhibition, % at 10 µM. 0.036% of 340,000 active. AID 488895;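 active = mean replicate inhibition at least 50% and at least half of replicates individually reaching 50%; inconclusive = only one of the two criteria met; inactive = neither criterion met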;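 note: exported cargo escapes ClpAP degradation while cytoplasmic cargo is degraded and loses fluorescence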
# E coli growth-1: reduces bacterial viability in AddAB counter-screen; 0.27% of 330,000 active; inhibition, % at 11.9 µM; E. coli V3065 growth, OD600 absorbance, 18 h;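 active = inhibition above the campaign's mean inhibition across all tested compounds plus 3 SD, cut at about 9.9% in these data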;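 note: uninfected addAB+ strain grown without phage in ampicillin broth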
# AddAB inh: less growth of phage-infected E. coli with AddAB | E. coli expressing H. pylori AddAB, absorbance growth | inhibition, % at 11.9 µM | 0.29% of 330,000 active; in the data active = inhibition above about 12%
# E coli growth-2: E. coli growth inhibition. Escherichia coli growth, OD600, 23 h; active compounds read low. OD600 absorbance (concentration not given with the values). 0.21% of 330,000 active;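 active = OD600 absorbance below the run mean of sample wells minus 3.6 SD, in any replicate, cut at about 0.56 in these data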
# PfHsp90 yeast 2: reduces growth (ATP signal) of yeast expressing P. falciparum Hsp90; S. cerevisiae expressing PfHsp90, BacTiter-Glo ATP, 48 h; yeast lacking PDR1 and PDR3 efflux regulators; inhibition, % at 9.4 µM; 0.32% of 310,000 active; AID 504621;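 active = every replicate shows inhibition above about 80%, whatever the replicate mean, limit read from the data; inconclusive = mean inhibition reaches the set limit but some replicate falls short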
# RecBCD conf: confirmation: growth loss of phage-infected RecBCD+ E. coli (RecBCD inhibitor screen) | inhibition, % at 11.9 µM | E. coli V66 + T4 2- phage, growth OD | shares compounds with phage Ecoli inh | AID 651982 | 45% of 890 active;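 active = mean inhibition over triplicates exceeding the hit threshold derived in the original primary screen, cut at about 11% in these data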
# Ecoli viability: inhibits E. coli viability, flagging RecBCD hits as nonselective; shares compounds with phage Ecoli inh; absorbance (OD) growth; inhibition, % at 11.9 µM; 29% of 890 active; AID 651983; in the data active = inhibition above about 20%;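 note: E. coli strain V66 grown with compound alone and no phage infection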
# AddAB phage OD: growth loss of phage-infected AddAB E. coli, RecBCD counter-screen; 45% of 890 active; inhibition, % at 11.9 µM; shares compounds with phage Ecoli inh; E. coli expressing H. pylori AddAB + T4 phage, OD growth; gene 2 mutant T4, recBCD-deleted host;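 active = mean inhibition above the solvent-only control wells' mean plus 3 SD, cut at about 22% in these data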;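 note: higher means less bacterial growth from phage killing when AddAB is blocked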
# Numbers stand for hits; i = inactive; ? = inconclusive; nt = no result shown. Sampled rows, rich in hits. Any-hit rate of the full collection: about 0.69%.
SMILES,phage Ecoli inh,Tat transport,E coli growth-1,AddAB inh,E coli growth-2,PfHsp90 yeast 2,RecBCD conf,Ecoli viability,AddAB phage OD
CCN(CC)c1ccc(/C=N/Nc2nc3ccccc3[nH]2)c(O)c1,15,i,i,i,nt,i,i,i,i
C(=N\Nc1nncc2ccccc12)/c1ccccn1,19,i,10,i,nt,i,20,27,24
CCN1CCN(C(=O)C2=CC(c3ccc(C)cc3)=NS(=O)(=O)N2C)CC1,12,i,i,i,i,i,i,i,i
O=c1c2cc(Br)ccc2nc(-c2ccc(Cl)cc2)n1O,i,i,i,i,i,i,nt,nt,nt
CC(=NNc1nc2ccccc2o1)c1ncccn1,30,i,nt,nt,nt,126,29,36,i
Cc1ccc(NC(=O)Nc2ccc(F)cc2)cc1Cl,12,i,i,i,i,i,i,i,i
O=C(NCc1ccccc1)c1sc(=S)n2c1[nH]c(=O)c1ccccc12,15,i,i,i,i,nt,i,i,i
CCOc1ccc2ccccc2c1C=NNC(=O)CNC(=O)Cc1ccccc1,nt,nt,nt,nt,i,nt,nt,nt,nt
COC(=O)NN=Cc1ccccc1OC/C=C/c1ccccc1,nt,nt,nt,nt,i,nt,nt,nt,nt
O=C(Nc1ccc(F)cc1)Nc1cc(OCC(F)(F)F)cc(OCC(F)(F)F)c1,12,i,i,i,i,i,i,i,i
CC(=NOC(=O)c1ccc(Br)cc1)c1ccccn1,nt,nt,nt,nt,i,nt,nt,nt,nt
O=c1c2ccccc2nc(/C=C/c2ccc([N+](=O)[O-])cc2)n1CCCO,i,i,i,i,i,i,nt,nt,nt
Cc1ccc(-c2cnc(C(O)c3cc(F)cc(Cl)c3)[nH]2)cc1 (configuration not stated),12,nt,nt,nt,nt,nt,i,i,i
CC(=NNc1ccc(S(N)(=O)=O)cc1[N+](=O)[O-])c1ccc2c(c1)OCO2,nt,nt,nt,nt,i,nt,nt,nt,nt
O=C1C=CC(=O)N1Cc1ccncc1,i,i,nt,nt,nt,i,nt,nt,nt
COC(=O)c1ccc(NC(=O)Nc2ccc([N+](=O)[O-])cc2)cc1,14,i,i,i,0.42,i,i,i,i
COC(=O)C1(F)C(=O)NC(=O)NC1OC (configuration not stated),23,nt,nt,nt,nt,nt,27,i,47
COc1ccc(S(=O)(=O)N(CCC(N)=O)Cc2ccco2)cc1OC,98,i,i,i,i,i,i,i,i
COC(CC1OC1C(=O)COCc1ccccc1)OC (configuration not stated),nt,nt,nt,nt,i,nt,nt,nt,nt
CN(C)c1nc(Oc2ccc(C=NO)cc2)nc(N(C)C)n1,nt,nt,nt,nt,i,nt,nt,nt,nt
Fc1cccc(/C=N/Nc2nncc3ccccc23)c1,i,i,i,i,nt,i,nt,nt,nt
CCn1cc(C(=O)N[C@H](C)c2ccccc2)c(=O)c2cc(F)c(N3CCN(C)CC3)cc21,i,i,i,i,i,nt,nt,nt,nt
COc1ccccc1NC(=O)NNC(=O)c1ccc2ccccc2c1O,11,i,nt,nt,i,i,i,i,i
c1cc(-c2ccsc2)n2ccnc2c1,11,nt,nt,nt,nt,nt,i,i,i
COc1ccc2nc(Cl)c(C=NNc3ccccn3)cc2c1,nt,nt,nt,nt,i,nt,nt,nt,nt
Cc1cc(C)c2c(c1)C(=NNc1ccc(S(N)(=O)=O)cc1[N+](=O)[O-])CCC2,nt,nt,nt,nt,i,nt,nt,nt,nt
N#Cc1c2ccc([N+](=O)[O-])cc2[n+]([O-])n1-c1ccccc1,17,i,38,37,nt,91,16,i,51
COc1ccc(OC)c(C(=O)Cn2nnc(-c3ccc(N4CCOCC4)cc3)n2)c1,12,i,i,i,i,i,i,i,i
NC(Cc1cc(I)c(O)c(I)c1)C(=O)O (configuration not stated),nt,nt,nt,nt,i,nt,nt,nt,nt
O=C(NN=Cc1ccc([N+](=O)[O-])cc1)c1cccc2cc[nH]c12,nt,nt,nt,nt,i,nt,nt,nt,nt
